Screening results from PubChem.
A selection: hits, their analogues and other compounds. The true share with any hit is near 6.5%.
Fluor 339 460: intrinsic fluorescence of library compounds, ex339/em460 – biochemical, MLSMR library, data from DPM-DC assay, artefact control, profiling panel; compound autofluorescence, ex339/em460 nm, NADH buffer; stronger effect = higher value; 1 = no-compound wells, NADH background; fluorescence fold increase at 10 µM; 65,000 tested, 5.5% active; AID 709, 2007;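 active = at 10 µM, mean starting fluorescence two-fold or more over control wells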;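 note: signal is the first read of a kinetic run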
Abs 340nm: compound light absorbance at 340 nm, profiling panel, artefact control, biochemical, MLSMR library, data from PS, PMK, MK assays. AID 708, 2007. compound absorbance at 340 nm, fold over control. fold change at 10 µM. 65,000 tested, under 10 active;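 active = at 10 µM dose, initial 340 nm absorbance at least 2 fold that of control wells; inactive = change under 2 fold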;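 note: initial absorbance extrapolated from kinetic A340 decline of NADH oxidation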
DPM-DC inhibit: S. pneumoniae DPM-DC inhibitors, primary screen, biochemical, PK/LDH-coupled NADH fluorescence. purified DPM-DC. calls only at 10 µM. 65,000 tested, 0.49% active;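 active = the 320 compounds with the highest percent inhibition in the single-dose primary screen, excluding strongly autofluorescent ones, cut at about 32% in these data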;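 note: kinetic rate of NADH fluorescence loss reporting ADP formed by the decarboxylase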
Spn MK inh: S. pneumoniae MK inhibitors, primary screen, biochemical, PK/LDH-coupled NADH absorbance | 65,000 tested, 0.48% active | AID 555, 2006 | purified MK, PK/LDH-coupled NADH absorbance 340 nm | inhibition, % at 10 µM | mevalonate kinase [Streptococcus pneumoniae D39];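 active = ranked among the strongest by inhibition in the single 10 µM screen, a fixed top-ranked set picked for dose follow-up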
NADH enzymes: inhibitors of PK/LDH coupling enzymes, profiling panel, artefact control, biochemical, MLSMR library; coupled PK/LDH NADH assays, four targets; IC50, µM (highest dose often 10 µM), for the others: top-dose inhibition; 65,000 tested, 0.02% active; AID 774, 2007;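 active = single-dose screening hits from any of four coupled enzyme assays that gave an IC50 when retested across doses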;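 note: the DPM-DC format reads NADH fluorescence rather than 340 nm absorbance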
PMK inhibit: S. pneumoniae PMK inhibitors, primary screen, biochemical, mevalonate pathway, pilot trial included. phosphomevalonate kinase (Streptococcus pneumoniae D39). purified PMK, PK/LDH-coupled NADH absorbance 340 nm. inhibition, % at 10 µM. 65,000 tested, 0.49% active. AID 539, 2006;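 active = top-ranked compounds by inhibition in the single 10 µM screen, taking a fixed number of the strongest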;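 note: 0% = full reaction with DMSO carrier and 100% = background rate without enzyme reaction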
Starred values were filed as active, the others as inactive; i = inactive; nt = no result shown; + = active, no number; [ ] = remark or other dose.

SMILES	Fluor 339 460	Abs 340nm	DPM-DC inhibit	Spn MK inh	NADH enzymes	PMK inhibit
Fc1ccccc1N1CCN(Cc2c(F)cccc2F)CC1	1.1	1.1	i	49*	16%	0
CN1CCc2nc(SCC(=O)OC(C)(C)C)c(C#N)cc2C1	2.3*	1.1	nt	13	7%	0
Cc1cc(N)n(C2CCN(C)CC2)n1	1.1	1	i	8	4%	3
CCCCn1c(C)c(C(=O)OCC)c2c(CN3CCOCC3)c(O)ccc21	1	0.99	i	5	11%	8
COc1ccc(-n2c(O)c(C(C)=NC3CC3)c(=O)[nH]c2=O)cc1	1.1	1	i	4	1%	0
O=c1c2ccccc2nc(-c2ccco2)n1-c1nccs1	1.1	1.1	i	0	1%	0
COCCOC(=O)c1c(C)oc2ccc(OC(=O)N(C)C)cc12	1.1	1	i	0	4%	11
c1ccc2c(c1)[nH]c1cnccc12	2.4*	1	nt	7	1%	4
CCC(C)NC(=O)c1c(N)n(Cc2ccc3c(c2)OCO3)c2nc3ccccc3nc12 (stereo unspecified)	4*	1	nt	14	7%	0
C=CCOC(=O)COc1cc(C)cc2oc(=O)c3c(c12)CCC3	2.4*	1	nt	7	3%	13
Cc1c2ccncc2c(C)c2c1[nH]c1ccccc12	2*	1	+[fluoresces]	5	1%	1
O=c1cccc2n1CC1CC2CN(c2ncnc3c2cnn3-c2ccccc2)C1 (stereo unspecified)	1.1	1	i	1	9%	25
CN1C(=O)N(C)C(=O)C2(Sc3ccccc3C2=O)C1=O	5*	1	nt	0	4%	7
Cc1[nH]c2ccccc2c1/C=N/O	1.2	1	i	3	4%	9
Cc1c2cnn(CC(=O)N3CCC4(CC3)OCCO4)c(=O)c2c(C)n1Cc1ccc(F)cc1	1.1	1	i	0	11%	29*
CCCS(=O)(=O)N1CCCC(C(=O)N2CCC3(CC2)OCCO3)C1 (stereo unspecified)	1	0.99	i	4	5%	12
Cc1cccc(N2CCc3c2nc2ccccc2c3N)c1	3.8*	1.1	nt	0	0%	0
CCCCOCCCn1c(N)c(C(=O)OC(C)COC)c2nc3ccccc3nc21 (stereo unspecified)	2.4*	1	nt	13	11%	8
Nc1c(C(=O)NCCN2CCOCC2)c2nc3ccccc3nc2n1Cc1ccco1	3.9*	1	nt	14	12%	9
CCOC(=O)c1c(N)n(CCN2CCCCC2)c2nc3ccccc3nc12	4.9*	1.1	nt	0	10%	19
O=C(Cn1ncc2c3ccccc3n(Cc3ccccc3)c2c1=O)N1CCC2(CC1)OCCO2	1.5	1	i	0	6%	18
Nc1ccccc1C(=O)OCCOc1ccccc1	2.8*	1	i	7	7%	10
CCC(=NCC1CCCO1)c1c(O)n(-c2ccccc2)c(=O)[nH]c1=O (stereo unspecified)	1.1	1	i	8	5%	8
C=CCn1c(O)c(C(C)=NCc2cc(OC)cc(OC)c2)c(=O)[nH]c1=O	1.1	1	i	3	5%	11
Cn1c(O)c(C=NCCc2c[nH]c3ccccc23)c(=O)n(C)c1=O	0.98	1	i	8	7%	4
SMILES	Fluor 339 460	Abs 340nm	DPM-DC inhibit	Spn MK inh	NADH enzymes	PMK inhibit
Cc1cc(N2CCOCC2)nc2ccc(NC(=O)CCC(=O)N3CCC4(CC3)OCCO4)cc12	4.8*	1.1	nt	8	11%	13
O=P1(NC2CCCC2)COc2ccccc2OC1	0.98	1	+	10	19%	12
Nc1c(C(=O)NCCc2ccccc2)c2nc3ccccc3nc2n1CCN1CCOCC1	3.9*	1	nt	9	6%	2
COC(=O)c1c(C)n(Cc2ccc3c(c2)OCO3)c2ccc(O)cc12	1.1	0.99	i	8	2%	2
Cn1cc(CCC(=O)N2CCC3(CC2)OCCO3)c2ccccc21	1	0.97	i	3	8%	21
CCCCCCn1c(=O)c(C(=O)Nc2c(C)n(C)n(-c3ccccc3)c2=O)c(O)c2ccccc21	1.1	0.98	i	2	2%	4
CCC(C)NC(=O)c1c(N)n(CC2CCCO2)c2nc3ccccc3nc12 (stereo unspecified)	2.5*	1	nt	8	4%	17
Cc1ccnc(-n2c(C)nc3ccccc3c2=O)c1	1.1	1	i	9	6%	8
COCCCn1c(N)c(C(=O)OC(C)COC)c2nc3ccccc3nc21 (stereo unspecified)	3.9*	1.1	nt	14	14%	13
CCCCOC(=O)COc1cc(C)cc2oc(=O)c3c(c12)CCC3	1.6	1.1	i	9	3%	0
CC(=NCC1CCCO1)c1c(O)n(C)c(=O)n(C)c1=O (stereo unspecified)	1.1	1	i	12	7%	9
c1ccc2c3c([nH]c2c1)CNCC3	1	0.98	i	8	3%	8
Cn1c2ccccc2c2c(C(=O)N3CCC4(CC3)OCCO4)cn(C3CCCC3)c(=O)c21	2.1*	1.1	nt	16	17%	17
COCCNC(=O)c1c(NC(=O)c2ccco2)n(Cc2ccccc2)c2nc3ccccc3nc12	3.8*	1.1	nt	7	13%	19
CCCCn1c(N)c(C(=O)NCCN2CCOCC2)c2nc3ccccc3nc21	2.1*	1.1	nt	0	7%	14
Fc1ccccc1N1CCN(Cc2ccc3c(c2)OCO3)CC1	1.1	1.1	i	34	14%	8
COCCn1cc(C(=O)N2CCC3(CC2)OCCO3)c2c3ccccc3n(C)c2c1=O	4.3*	1	nt	0	7%	13
CN1C(=O)N(C)C(=O)C(CCc2ccccn2)(CCc2ccccn2)C1=O	1.1	1	i	8	10%	10
OC(c1ccc(F)cc1)C(c1ccccc1)N1CCOCC1 (stereo unspecified)	1.1	1	i	6	2%	0
CC(=O)OC1N=C(c2ccccc2)c2ccccc2NC1=O (stereo unspecified)	1.1	1	i	3	4%	9
Cc1cc(OCc2nn[nH]n2)c2c3c(c(=O)oc2c1)CCCC3	3.8*	1.1	nt	7	8%	8
CC(=O)c1c(C)[nH]c(C(=O)N2CCC3(CC2)OCCO3)c1C	1.1	1	i	10	6%	7
CCC(=NCCCN1CCOCC1)c1c(O)n(Cc2ccccc2)c(=O)[nH]c1=O	1	1	i	4	2%	8
